# In PubChem BioAssay (NCATS):
# Records with an inconclusive call do not appear. A call without a number means that no potency is given here. Calls of active or inactive are those of the source. The call rests on the fitted dose curve; in most records, active means well fitted curve in the direction sought with a large enough effect; inconclusive means small, poorly fitted or top-dose-only effect, or another doubt; inactive means no such curve, though single readings can be large; an effect the other way counts as inactive or inconclusive.
# Legend:
# [1] = Confirmation and Secondary Assay for Modulators of Hemoglobin Beta Chain Splicing at IVS2 654 locus (AID 910);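 further: HeLa cells stably carrying EGFP split by mutant beta-globin IVS2-654 intron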
# How it was run: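 HeLa cells stably expressing EGFP interrupted by β-globin IVS2-654 intron, seeded overnight in Opti-MEM/2% FCS, then treated 2 days at 37 °C. Restored splicing read as total peak GFP intensity per well by laser scanning cytometry (488 nm excitation, 500–520 nm emission); 500 nM antisense PNA as control.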
# [2] = Confirmation and Secondary Assay for Modulators of Hemoglobin Beta Chain Splicing at IVS2 705 locus (AID 930);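 further: HeLa cells stably expressing the EGFP-705 splicing reporter; series mostly up to about 46 µM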
# How it was run: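 Restored EGFP fluorescence after 2-day compound exposure reports splicing correction in IVS2-705 EGFP reporter HeLa cells; positive control was 500 nM splice-blocking PNA oligo. Signal measured as well total peak GFP intensity (488 nm excitation).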
# [3] = biological target: Tyrosyl-DNA phosphodiesterase 1 (Homo sapiens) (UniProt Q9NUW8); experiment: Confirmation Assay for Inhibitors of Tyrosyl-DNA Phosphodiesterase (TDP1) (AID 489007); details: recombinant human TDP1 enzymatic activity, dose-response; further: potency means the concentration at half of the fitted maximal effect; nearly all actives have a fitted effect of over 40% in size
# How it was run: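 AlphaScreen assay of tyrosine-FITC cleavage from a biotinylated DNA substrate (15 nM) by E. coli-expressed human Tdp1 (1 nM). Sequence: compound preincubation 15 min, reaction 5 min, bead detection 10 min, all at room temperature. No-enzyme wells give maximum signal.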
# [4] = biological target: Rap guanine nucleotide exchange factor 3 (Homo sapiens) (UniProt O95398); experiment: Confirmatory qHTS for antagonist of cAMP-regulated guanine nucleotide exchange factor 3 (EPAC1) (AID 1645880); further: nearly all actives have a fitted effect of over 55% in size
# How it was run: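 Released BODIPY-GDP fluoresces less than Rap1-bound BODIPY-GDP; the signal is followed at 480/540 nm at 5-min intervals over 30 min, after 5 min at room temperature. Reactions contain 100 nM EPAC1, 250 nM RAP1B-BODIPY-GDP and 50 uM GDP; results are normalized to ATA and DMSO.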
# [5] = biological target: Rap guanine nucleotide exchange factor 3 (Homo sapiens) (UniProt O95398); experiment: Confirmatory qHTS for agonist of cAMP-regulated guanine nucleotide exchange factor 3 (EPAC1) (AID 1645881);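 further: EPAC1 catalysed release of BODIPY-GDP from Rap1B seen as fluorescence loss; nearly all actives have a fitted effect of over 75% in size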
# [6] = biological target: Rap guanine nucleotide exchange factor 4 (Homo sapiens) (UniProt Q8WZA2); experiment: Confirmatory qHTS for agonist of cAMP-regulated guanine nucleotide exchange factor 4 (EPAC2) (AID 1645884);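 further: nucleotide exchange releases bodipy-GDP from Rap1 and this lowers its fluorescence; nearly all actives have a fitted effect of over 65% in size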
# [7] = biological target: Rap guanine nucleotide exchange factor 4 (Homo sapiens) (UniProt Q8WZA2); experiment: Confirmatory qHTS for antagonist of cAMP-regulated guanine nucleotide exchange factor 4 (EPAC2) (AID 1645885); further: nearly all actives have a fitted effect of over 25% in size
# [8] = biological target: Dual specificity protein kinase CLK4 (Homo sapiens) (UniProt Q9HAZ1); experiment: qHTS Assay for Inhibitors of CDC-like Kinase 4 (ADP-FP Assay) (AID 1795);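 further: recombinant human CLK4 phosphorylating RS repeat peptide at 1 µM ATP; series mostly up to about 50 µM; nearly all actives have a fitted effect of over 60% in size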
# How it was run: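 Kinase activity was followed as ADP output, converted from fluorescence polarization with a calibration curve. Reactions ran one hour at low ATP (1 uM) with RS peptide substrate.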
# [9] = biological target: DNA repair nuclease/redox regulator APEX1 (Homo sapiens) (UniProt P27695); experiment: qHTS Validation Assay for Inhibitors of the Human Apurinic/apyrimidinic Endonuclease 1 (APE1) (AID 1705;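 further: TAMRA fluorescence gain over two minutes as APE1 cuts a quenched THF abasic duplex; series mostly up to about 57 µM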)
# How it was run: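 Substrate: 50 nM final fluorophore/quencher THF-abasic duplex. Enzyme preincubated with compounds 15 min, RT. Progress derived from fluorescence difference, third minus first kinetic read.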
# [10] = Counterscreen for APE1 Inhibitors: Fluorescent Dye Displacement Validation Assay (AID 1707)
# How it was run: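 Endpoint fluorescence read at 480 nm excitation / 540 nm emission; DNA-binding compounds lower signal by displacing 250 nM Thiazole Orange from 50 nM dsDNA containing a tetrahydrofuran abasic site, Tris-HCl pH7.5 buffer with NaCl and MgCl2.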
# [11] = qHTS for differential inhibitors of proliferation of Plasmodium falciparum line GB4 (AID 1816); details: Potency: Plasmodium falciparum GB4 proliferation inhibition;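 further: potency means the concentration at half of the fitted maximal effect; parasite growth measured after 72 h incubation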
# [12] = qHTS for differential inhibitors of proliferation of Plasmodium falciparum line 3D7 (AID 1876); further: potency means the concentration at half of the fitted maximal effect
# [13] = qHTS for differential inhibitors of proliferation of Plasmodium falciparum line D10 (AID 1877);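 further: potency means the concentration at half of the fitted maximal effect; parasites grown with compound for 72 h before DNA staining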
# [14] = qHTS for differential inhibitors of proliferation of Plasmodium falciparum line Dd2 (AID 1882); details: Potency: Plasmodium falciparum Dd2 proliferation inhibition; further: potency means the concentration at half of the fitted maximal effect; nearly all actives have a fitted effect of over 65% in size
# How it was run: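 SYBR Green DNA fluorescence (ex 485, em 535 nm) after overnight lysis quantifies parasite growth; compound exposure lasted 72 h at 37 C on infected red cells at 2.5% hematocrit, 0.3% parasitemia (final). Artemisinin 0.29 uM and vehicle wells define normalization.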
# [15] = qHTS for differential inhibitors of proliferation of Plasmodium falciparum line W2 (AID 1883); details: Potency: Plasmodium falciparum W2 proliferation inhibition;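 further: potency means the concentration at half of the fitted maximal effect; parasites grown with compound for 72 h before lysis and staining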
# [16] = qHTS for differential inhibitors of proliferation of Plasmodium falciparum line HB3 (AID 1886); details: Potency: Plasmodium falciparum HB3 proliferation inhibition;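 further: potency means the concentration at half of the fitted maximal effect; parasites grown with compound for 72 h before SYBR Green readout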
# [17] = biological target: Ferritin light chain (Equus caballus) (UniProt P02791); experiment: qHTS Validation Assay for Identification of Novel General Anesthetics (AID 2323); further: series mostly up to about 77 µM
# How it was run: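 Normalized fluorescence response, scaled between free 1-AMA and 1-AMA/apoferritin complex, fitted to a four-parameter Hill equation for concentration-effect values. Binding mix: 10 uM horse-spleen apoferritin, 50% saturated 1-AMA in PBS; read 380/535 nm after 10 min.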
# [18] = biological target: RecQ-like DNA helicase BLM (Homo sapiens) (UniProt P54132); experiment: qHTS Validation Assay for Inhibitors of Bloom's syndrome helicase (BLM) (AID 2364)
# How it was run: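 50 nM BLM preincubated 15 min at room temperature with compound in pH 8.0 Tris buffer containing 2.5 ug/ml poly(dI-dC); started with 200 nM TAMRA/BHQ-2 forked duplex and 2 mM ATP (final). Unwinding read as TAMRA fluorescence increase, two reads 2 h apart.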
# [19] = Validation screen for small molecules that induce DNA re-replication in MCF 10A normal breast cells (AID 463097); further: nearly all actives have a fitted effect of over 60% in size
# How it was run: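 Following 48 hr compound incubation (37 C, 5% CO2), MCF 10A cells receive Hoechst for 40 min at 37 C. Nuclei are then scanned (excitation 405 nm, emission 500-530 nm) for total fluorescence intensity.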
# [20] = Quantitative high throughput screen for delayed death inhibitors of the malarial parasite plastid, 96 hour incubation (AID 488745); further: potency means the concentration at half of the fitted maximal effect; nearly all actives have a fitted effect of over 70% in size
# How it was run: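 Decreased firefly luciferase luminescence indicates inhibited growth of reporter-integrated P. falciparum after two generations (96 h, 37 C, 5% CO2). Infected erythrocytes at 0.1% parasitemia, 2% hematocrit, in Albumax-supplemented RPMI 1640.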
# Sequence of Rap guanine nucleotide exchange factor 4 (Homo sapiens) (Q8WZA2 whole entry, looked up): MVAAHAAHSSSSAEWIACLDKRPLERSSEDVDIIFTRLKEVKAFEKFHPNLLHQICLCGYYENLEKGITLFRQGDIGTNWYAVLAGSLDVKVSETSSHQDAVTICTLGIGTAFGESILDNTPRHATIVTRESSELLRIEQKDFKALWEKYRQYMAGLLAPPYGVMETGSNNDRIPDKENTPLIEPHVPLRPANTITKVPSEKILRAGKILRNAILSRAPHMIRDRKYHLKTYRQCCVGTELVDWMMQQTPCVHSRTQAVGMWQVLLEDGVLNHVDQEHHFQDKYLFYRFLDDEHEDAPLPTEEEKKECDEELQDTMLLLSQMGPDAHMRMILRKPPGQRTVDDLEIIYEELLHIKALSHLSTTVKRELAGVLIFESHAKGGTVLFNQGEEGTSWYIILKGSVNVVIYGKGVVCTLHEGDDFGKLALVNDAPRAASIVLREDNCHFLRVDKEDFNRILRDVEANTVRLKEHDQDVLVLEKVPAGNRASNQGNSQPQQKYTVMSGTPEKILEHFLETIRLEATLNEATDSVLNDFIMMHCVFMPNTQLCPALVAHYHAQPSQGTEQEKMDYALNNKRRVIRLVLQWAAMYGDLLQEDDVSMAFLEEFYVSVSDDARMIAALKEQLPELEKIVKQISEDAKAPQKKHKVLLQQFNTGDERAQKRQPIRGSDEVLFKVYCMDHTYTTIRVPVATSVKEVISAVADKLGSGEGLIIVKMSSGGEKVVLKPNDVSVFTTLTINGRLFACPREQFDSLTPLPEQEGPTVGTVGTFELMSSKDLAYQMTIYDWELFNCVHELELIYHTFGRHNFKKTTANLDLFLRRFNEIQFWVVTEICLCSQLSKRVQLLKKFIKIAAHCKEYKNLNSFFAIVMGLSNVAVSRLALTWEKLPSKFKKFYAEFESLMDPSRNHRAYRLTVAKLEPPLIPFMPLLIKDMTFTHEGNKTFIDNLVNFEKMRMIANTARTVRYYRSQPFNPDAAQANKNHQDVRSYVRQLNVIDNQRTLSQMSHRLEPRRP
# Sequence of Rap guanine nucleotide exchange factor 3 (Homo sapiens) (O95398 whole entry, looked up): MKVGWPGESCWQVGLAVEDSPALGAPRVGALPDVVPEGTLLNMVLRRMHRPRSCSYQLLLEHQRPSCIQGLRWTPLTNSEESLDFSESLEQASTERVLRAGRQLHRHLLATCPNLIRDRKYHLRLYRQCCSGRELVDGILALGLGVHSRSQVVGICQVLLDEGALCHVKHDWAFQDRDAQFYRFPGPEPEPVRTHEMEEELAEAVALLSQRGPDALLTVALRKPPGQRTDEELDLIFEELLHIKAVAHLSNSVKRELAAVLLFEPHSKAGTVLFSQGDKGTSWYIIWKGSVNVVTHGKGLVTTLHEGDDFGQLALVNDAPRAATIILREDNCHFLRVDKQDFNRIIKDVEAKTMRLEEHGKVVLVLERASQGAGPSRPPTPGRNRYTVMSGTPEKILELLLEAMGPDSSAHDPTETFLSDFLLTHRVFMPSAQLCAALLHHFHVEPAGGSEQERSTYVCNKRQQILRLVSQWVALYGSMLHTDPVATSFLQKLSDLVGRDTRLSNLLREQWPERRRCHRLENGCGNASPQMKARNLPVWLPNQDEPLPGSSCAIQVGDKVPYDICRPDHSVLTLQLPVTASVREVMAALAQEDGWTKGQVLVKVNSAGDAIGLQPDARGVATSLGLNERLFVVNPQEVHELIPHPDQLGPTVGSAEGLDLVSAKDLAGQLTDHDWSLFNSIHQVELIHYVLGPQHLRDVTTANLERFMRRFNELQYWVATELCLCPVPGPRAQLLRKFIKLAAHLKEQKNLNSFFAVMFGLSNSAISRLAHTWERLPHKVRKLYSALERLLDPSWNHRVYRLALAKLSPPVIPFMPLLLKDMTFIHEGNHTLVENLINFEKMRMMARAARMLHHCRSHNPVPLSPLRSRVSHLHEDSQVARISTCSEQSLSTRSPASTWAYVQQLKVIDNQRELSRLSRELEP
# Sequence of Dual specificity protein kinase CLK4 (Homo sapiens) (Q9HAZ1 whole entry, looked up): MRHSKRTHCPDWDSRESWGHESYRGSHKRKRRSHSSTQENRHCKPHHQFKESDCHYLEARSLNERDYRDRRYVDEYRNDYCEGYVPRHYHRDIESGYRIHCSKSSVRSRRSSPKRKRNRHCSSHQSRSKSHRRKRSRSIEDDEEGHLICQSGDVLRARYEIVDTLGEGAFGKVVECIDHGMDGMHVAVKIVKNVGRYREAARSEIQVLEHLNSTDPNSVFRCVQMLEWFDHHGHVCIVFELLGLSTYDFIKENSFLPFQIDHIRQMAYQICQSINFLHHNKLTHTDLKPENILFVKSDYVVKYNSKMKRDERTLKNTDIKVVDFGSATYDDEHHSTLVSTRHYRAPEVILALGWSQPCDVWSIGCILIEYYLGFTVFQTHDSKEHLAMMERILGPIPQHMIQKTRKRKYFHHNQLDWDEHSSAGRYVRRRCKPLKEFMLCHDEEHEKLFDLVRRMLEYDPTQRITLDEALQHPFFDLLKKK
# Sequence of Tyrosyl-DNA phosphodiesterase 1 (Homo sapiens) (Q9NUW8 whole entry, looked up): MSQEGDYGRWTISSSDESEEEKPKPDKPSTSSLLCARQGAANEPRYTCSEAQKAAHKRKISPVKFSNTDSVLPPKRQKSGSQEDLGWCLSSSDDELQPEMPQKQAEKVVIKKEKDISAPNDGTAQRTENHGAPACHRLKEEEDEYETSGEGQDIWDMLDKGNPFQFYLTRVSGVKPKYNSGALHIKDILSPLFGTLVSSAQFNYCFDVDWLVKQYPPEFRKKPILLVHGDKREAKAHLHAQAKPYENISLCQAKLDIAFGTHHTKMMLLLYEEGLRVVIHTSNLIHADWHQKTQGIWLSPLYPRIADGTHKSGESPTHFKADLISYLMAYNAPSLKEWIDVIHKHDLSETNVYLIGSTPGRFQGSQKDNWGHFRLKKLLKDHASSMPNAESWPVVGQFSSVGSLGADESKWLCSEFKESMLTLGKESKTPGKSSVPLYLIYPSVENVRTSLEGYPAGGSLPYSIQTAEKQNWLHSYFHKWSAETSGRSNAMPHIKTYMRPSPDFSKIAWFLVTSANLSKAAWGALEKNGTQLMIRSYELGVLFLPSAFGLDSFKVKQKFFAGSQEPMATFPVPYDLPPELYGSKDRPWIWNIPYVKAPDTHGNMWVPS
# Sequence of Ferritin light chain (Equus caballus) (P02791 2-175 limits assumed): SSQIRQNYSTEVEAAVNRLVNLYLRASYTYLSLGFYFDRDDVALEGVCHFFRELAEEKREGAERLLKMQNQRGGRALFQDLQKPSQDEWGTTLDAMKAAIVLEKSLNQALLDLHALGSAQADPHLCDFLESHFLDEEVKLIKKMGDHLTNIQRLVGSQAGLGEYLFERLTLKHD
# Sequence of DNA repair nuclease/redox regulator APEX1 (Homo sapiens) (P27695 whole entry, looked up): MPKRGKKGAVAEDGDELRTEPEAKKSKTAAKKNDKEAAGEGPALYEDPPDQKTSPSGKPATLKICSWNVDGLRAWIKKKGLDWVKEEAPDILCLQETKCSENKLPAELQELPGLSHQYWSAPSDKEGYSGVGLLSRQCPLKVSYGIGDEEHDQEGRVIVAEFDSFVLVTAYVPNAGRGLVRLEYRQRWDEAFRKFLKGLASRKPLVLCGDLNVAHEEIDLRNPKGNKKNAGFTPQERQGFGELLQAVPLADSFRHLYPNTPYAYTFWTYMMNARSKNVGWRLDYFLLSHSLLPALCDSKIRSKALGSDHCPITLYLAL
# Sequence of RecQ-like DNA helicase BLM (Homo sapiens) (P54132 whole entry, looked up): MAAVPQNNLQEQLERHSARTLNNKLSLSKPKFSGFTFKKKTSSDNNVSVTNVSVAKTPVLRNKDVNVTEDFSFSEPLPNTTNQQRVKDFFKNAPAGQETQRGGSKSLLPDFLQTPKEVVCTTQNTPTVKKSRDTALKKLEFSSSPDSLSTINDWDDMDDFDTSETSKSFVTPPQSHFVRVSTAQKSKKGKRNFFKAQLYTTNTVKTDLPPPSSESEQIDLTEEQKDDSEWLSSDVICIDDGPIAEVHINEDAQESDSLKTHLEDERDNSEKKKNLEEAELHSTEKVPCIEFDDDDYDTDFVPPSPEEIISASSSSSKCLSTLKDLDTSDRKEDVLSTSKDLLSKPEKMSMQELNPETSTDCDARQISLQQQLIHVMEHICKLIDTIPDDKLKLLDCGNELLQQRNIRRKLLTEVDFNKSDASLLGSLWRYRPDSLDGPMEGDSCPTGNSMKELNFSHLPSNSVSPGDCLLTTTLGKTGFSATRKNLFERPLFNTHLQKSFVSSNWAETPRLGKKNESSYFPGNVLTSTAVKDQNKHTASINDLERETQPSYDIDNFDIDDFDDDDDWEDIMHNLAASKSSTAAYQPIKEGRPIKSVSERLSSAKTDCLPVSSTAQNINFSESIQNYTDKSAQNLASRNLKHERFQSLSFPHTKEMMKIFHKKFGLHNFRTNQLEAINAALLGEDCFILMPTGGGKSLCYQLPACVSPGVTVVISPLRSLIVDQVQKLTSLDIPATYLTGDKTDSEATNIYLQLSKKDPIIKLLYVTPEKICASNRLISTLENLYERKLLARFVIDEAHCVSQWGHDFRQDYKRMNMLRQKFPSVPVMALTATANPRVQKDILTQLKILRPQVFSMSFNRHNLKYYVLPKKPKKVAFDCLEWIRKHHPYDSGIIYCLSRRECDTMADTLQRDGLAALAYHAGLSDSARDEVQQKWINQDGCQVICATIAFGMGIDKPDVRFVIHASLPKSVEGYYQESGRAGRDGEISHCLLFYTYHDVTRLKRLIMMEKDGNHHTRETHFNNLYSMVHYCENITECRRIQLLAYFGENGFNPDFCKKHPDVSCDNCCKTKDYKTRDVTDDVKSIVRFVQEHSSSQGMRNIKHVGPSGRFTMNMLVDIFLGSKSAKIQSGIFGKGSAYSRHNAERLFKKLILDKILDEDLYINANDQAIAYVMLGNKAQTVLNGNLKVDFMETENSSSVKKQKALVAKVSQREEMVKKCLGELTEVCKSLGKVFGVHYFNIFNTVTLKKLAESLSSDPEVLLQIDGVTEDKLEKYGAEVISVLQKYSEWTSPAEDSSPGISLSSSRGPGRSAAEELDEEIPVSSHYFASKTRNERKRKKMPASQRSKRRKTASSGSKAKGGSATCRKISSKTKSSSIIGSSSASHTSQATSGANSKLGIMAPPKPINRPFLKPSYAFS
compound,measurement,setting,value
Cc1cccc(CNc2ncnc3ccc(-c4cccc(C#N)c4)cc23)c1,outcome,[1],inactive
same,outcome,[2],inactive
CN(C)c1ccc(-c2nc(N(C)Cc3ccco3)c3ccccc3n2)cc1,outcome,[1],inactive
same,outcome,[2],inactive
Cc1ccccc1-c1cncnc1N(C)Cc1ccco1,outcome,[1],inactive
same,outcome,[2],inactive
same,Potency,[3],3160 nM (active)
COc1ccc(C(=O)N2CCC3(CC2)CN(c2ccncc2)C3)cc1,Potency,[4],inactive
same,outcome,[5],inactive
same,outcome,[6],inactive
same,Potency,[7],inactive
COCCn1c(=O)c(-c2cc(F)cc(F)c2)nc2cnc(N3CCOCC3)nc21,Potency,[8],inactive
COc1ccc(Oc2ncc3nc(C)c(=O)n(Cc4cccc(OC)c4)c3n2)cc1,Potency,[8],inactive
CN(C)c1ncc2nc(-c3ccccc3)c(=O)n(Cc3ccc(F)cc3)c2n1,Potency,[8],inactive
CCCNC[C@H](O)COc1ccccc1C(=O)CCc1ccccc1,Potency,[9],inactive
same,Potency,[10],inactive
same,Potency,[11],316 nM (active)
same,Potency,[12],891 nM (active)
same,Potency,[13],2000 nM (active)
same,Potency,[14],1120 nM (active)
same,Potency,[15],282 nM (active)
same,Potency,[16],1120 nM (active)
same,outcome,[17],inactive
same,Potency,[18],inactive
same,outcome,[19],inactive
same,Potency,[20],2620 nM (active)
O=c1cnc2cnc(N3CCNCC3)nc2n1Cc1ccc(F)cc1,Potency,[8],inactive
CNc1ccnc(-c2c(C)noc2C)n1,outcome,[1],inactive
same,outcome,[2],inactive
Cc1noc(C)c1-c1cncnc1NCc1ccccc1,Potency,[8],inactive
COCCn1c(=O)c(-c2cccc(C#N)c2)nc2cnc(Oc3ccccc3)nc21,Potency,[8],inactive
CN(C)c1ncc2nc(-c3cccs3)c(=O)n(C[C@H]3CCCO3)c2n1,Potency,[4],inactive
same,Potency,[7],inactive
O=C(Oc1ccccc1)N1CCC2(CCCN(c3ccccc3)C2)CC1,Potency,[4],inactive
same,outcome,[5],inactive
same,outcome,[6],inactive
same,Potency,[7],inactive
Cc1noc(C)c1-c1cc(Nc2ccc(F)cc2)ncn1,outcome,[1],inactive
same,outcome,[2],inactive
CN1CCN(c2ncc3nc(-c4ccc(F)cc4)c(=O)n(Cc4cccs4)c3n2)CC1,Potency,[8],inactive
Cc1noc(C)c1-c1cc(N2CCN(C)CC2)ncn1,Potency,[8],inactive
